# Screens: PubChem, several laboratories
# Mtb UGM inh: blocks M. tuberculosis UGM enzyme. P9WIQ1. purified UGM, fluorescence polarization probe displacement. inhibition, % at 10 µM. actives 0.06% (n = 320,000); in the data active = inhibition above about 10%, passing the limit was not always enough; inconclusive = no clear call, values can overlap the other calls
# Rv3671c protease: inhibitors of M. tuberculosis serine protease Rv3671c. P9WHR9. inhibition, % at 5.96 µM. actives 0.048% (n = 320,000); in the data active = inhibition above about 38%;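 note: extracellular domain of Rv3671c used as enzyme; 0% = enzyme with DMSO and 100% = no enzyme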
# GDH-TPI counter-1: inhibits GDH-TPI coupling enzymes, artifact for Mtb FBA screen; GDH-TPI coupled enzyme counterscreen, NADH absorbance; inhibition, % at 4.8 µM; actives 1.2% (n = 360,000); AID 588335; in the data active = inhibition above about 30%;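 note: 0% = DMSO wells and 100% = wells lacking the enzyme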
# FBA Mtb inh: Mtb fructose-bisphosphate aldolase inhibition | P9WQA3 | purified M. tuberculosis FBA, fluorescence read-out | inhibition, % at 1 µM | actives 2.3% (n = 360,000);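 note: 0% = vehicle and 100% = reference inhibitor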
# Target sequence (P9WQA3 whole entry, looked up): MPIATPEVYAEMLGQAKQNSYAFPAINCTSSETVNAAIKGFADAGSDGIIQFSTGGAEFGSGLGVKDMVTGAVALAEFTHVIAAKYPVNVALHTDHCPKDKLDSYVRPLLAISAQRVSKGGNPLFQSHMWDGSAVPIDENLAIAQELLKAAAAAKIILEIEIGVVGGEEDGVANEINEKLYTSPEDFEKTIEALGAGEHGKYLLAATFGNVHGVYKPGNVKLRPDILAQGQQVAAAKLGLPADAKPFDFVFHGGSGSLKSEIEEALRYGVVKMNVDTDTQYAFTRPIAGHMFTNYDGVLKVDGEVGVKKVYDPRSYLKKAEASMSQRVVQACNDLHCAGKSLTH
# PriA SSB inh: blocks PriA binding to SSB C-terminal tail; AlphaScreen SSBct-PriA binding, biotinylated peptide; inhibition, % at 33 µM; actives 0.6% (n = 430,000); AID 1272365; in the data active = inhibition mostly above about 37%, no sharp cut-off; inactive = mostly below about 20%;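 note: plate controls were negative control peptide for no effect and reference peptide for full effect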
# Mtb bLac sens: beta-lactam sensitization of Mtb H37Rv. M. tuberculosis H37Rv growth with meropenem, percent inhibition. inhibition, % at 25 µM. actives 0.27% (n = 330,000). AID 434955; call rule not given here;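 note: growth measured after seven days incubation then overnight dye step; 0% = bacteria only wells and 100% = bacteria with antibiotic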
# Mtb FBA confirm: Mtb FBA inhibition, confirmed; inhibition, % at 1 µM; shares compounds with FBA Mtb inh; purified M. tuberculosis FBA, fluorescence read-out; AID 651616; actives 78% (n = 5,600);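 note: 0% = vehicle wells and 100% = reference inhibitor wells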
# GDH-TPI counter-2: GDH-TPI inhibition counter-screen for FBA inhibitors. shares compounds with FBA Mtb inh. GDH-TPI coupled enzyme counterscreen, fluorescence. inhibition, % at 1 µM. actives 81% (n = 5,600); in the data active = inhibition above about 10%
# GDH-TPI dose: inhibits GDH-TPI coupling enzymes in dose response. GDH-TPI coupled enzyme assay, fluorescence, artifact counterscreen. IC50, µM. actives 79% (n = 170). shares compounds with FBA Mtb inh; call rule not given here
# Starred values were filed as active, the others as inactive; ? = inconclusive; · = not tested or not shown; + = active, no number. A selection: hits, their analogues and other compounds. The true share with any hit is near 3.2%. Cut-off read from the data, not from the text of the source, unless noted: active = inhibition above about 27%; inactive = the rest.
SMILES,Mtb UGM inh,Rv3671c protease,GDH-TPI counter-1,FBA Mtb inh,PriA SSB inh,Mtb bLac sens,Mtb FBA confirm,GDH-TPI counter-2,others
COc1ccc(Nc2oc(-c3cccs3)nc2S(=O)(=O)c2ccccc2)cc1,·,·,·,·,-5,·,·,·,
CC(/C=C/c1ccc(O)cc1)=N/O,-1,1,12,67*,·,-3,-3,-3,
Cc1cc(C)c2cc(C#N)c(N3CCCC3)nc2c1,5,-5,1,36*,-4,23,2,2,
COCCN1CCC(CNC(=O)C(=O)NC(C)c2ccccc2)CC1 (stereo not drawn),·,·,·,·,-3,·,·,·,
CC1(C)OC(=O)N(c2ccccc2)C12C=Cc1c(ccc3ccccc13)O2 (stereo not drawn),2,-4,0,-1,-20,-2,·,·,
CC(C)N(C(=O)COC(=O)c1cc(Cl)cc(Cl)c1N)C(C)C,0,-5,1,80*,-70,-4,6,3,
O=C(NCc1cccnc1)c1cnc2n(c1=O)CCS2,0,10,-1,2,-3,-5,·,·,
CCOCCCNC(=O)c1oc2ccc3c(c2c1C)C(O)CC(C)(C)O3 (stereo not drawn),1,·,21,33*,7,-2,35*,25*,
CCOc1ccc(NC(=O)NCCOc2ccc3nnc(-c4cccc(F)c4)n3n2)cc1,·,·,·,·,-1,·,·,·,
CCCCNC(=O)CCC(=O)Nc1ccc2nc(N3CCCCC3)cc(C)c2c1,-2,5,5,78*,-5,-3,+,145*,
CN(C)c1ccc(C=NN=Cc2ccccc2O)cc1,·,·,·,·,-4,·,·,·,
C=CCc1c(OC)ccc2ccc(=O)oc12,0,0,6,55*,-15,-1,124*,105*,
O=c1cc(C(F)F)oc2c1ccc1ccccc12,5,2,17,31*,1,6,59*,46*,
COc1cc2ccnc(C=NO)c2cc1OC,·,·,13,42*,·,·,122*,95*,
CC(C)C(=O)NCCn1ccc2ccccc21,5,-2,7,30*,-18,-13,102*,88*,
CCOc1ccc2nc(NC(=O)C3CCN(c4ccc(-n5nc(C)cc5C)nn4)CC3)sc2c1,·,·,·,·,3,·,·,·,
O=C1NC(c2ccc(Br)cc2)Nc2ccccc21 (stereo not drawn),-1,1,10,42*,-3,2,102*,95*,
Cc1ccccc1NC(=O)CNc1ccccc1C(=O)NCc1ccco1,-5,-5,7,48*,-5,-4,166*,143*,
CC(O)(CNC(=O)NCCCc1ccccc1)c1cccs1 (stereo not drawn),·,·,·,·,-6,·,·,·,
Cc1cc(Br)c(NC(=O)CSc2cccc3cccnc23)cc1C,·,·,·,·,32,·,·,·,
Cc1cccc2c1-c1sc(C(=O)Nc3cccnc3)cc1CO2,-2,-32,-1,101*,-14,2,1,-4,
Cc1cc(C)c2nc(-c3ccccn3)cc(C(=O)NCCc3ccc(S(N)(=O)=O)cc3)c2c1,3,-41,5,39*,4,0,164*,133*,
CCS(=O)(=O)c1ccc(CC(=O)Nc2ccc3nc(SC)sc3c2)cc1,·,·,·,·,5,·,·,·,
Cc1csc(C(=O)N2CCC3(CC2)OC(=O)c2ccccc23)c1,·,·,·,·,4,·,·,·,
O=C(CCCN1C(=O)/C(=C\c2cccs2)SC1=S)NNC(=O)c1ccncc1,0,-11,11,-4,-14,1,·,·,
SMILES,Mtb UGM inh,Rv3671c protease,GDH-TPI counter-1,FBA Mtb inh,PriA SSB inh,Mtb bLac sens,Mtb FBA confirm,GDH-TPI counter-2,others
CC(=O)c1cccc(NC(=O)Cn2cnc3c(sc4cccc(Cl)c43)c2=O)c1,·,·,·,·,-2,·,·,·,
Cc1ccc2c(CN3CCN(Cc4ccccc4)CC3)cc(=O)oc2c1,3,5,6,0,3,42,·,·,
COc1cccc(C(=O)C=C2NCCc3cc(OC)c(OC)cc32)c1,·,·,·,·,10,·,·,·,
COCCSc1ccccc1C(=O)Nc1nnc(COC)s1,1,3,21,1,-10,20,·,·,
c1ccc(-c2ccn3nnnc3n2)cc1,1,-1,1,4,-11,-7,·,·,
COc1cc(C=NNC(=O)/C(=C\c2ccc([N+](=O)[O-])cc2)NC(=O)c2ccccc2)cc(OC)c1O,·,·,·,·,26,·,·,·,
COc1ccc(-c2nc3ccc(C)cn3c2Cc2cccc(Cl)c2)cc1OC,·,·,·,33*,·,·,107*,76*,
CC(=O)c1sc(Nc2nc3ccc(F)cc3s2)nc1C,2,0,4,27*,-16,54,+,161*,
Cn1cc2ccc(N)cc2n1,·,·,0,29*,-10,·,68*,56*,
COc1ccc(-c2cc(C(=O)NCC3CCCO3)c3cc(C(C)C)ccc3n2)cc1 (stereo not drawn),-2,-8,24,67*,-8,98,10,-3,GDH-TPI dose=1.6*
Cc1ccc(C=NNC(=O)CNC(=O)Cc2ccccc2)o1,·,·,·,·,2,·,·,·,
Cc1ccc(CNC(=O)CN(C(=O)C2(C)CC(=O)N=C3C=CC=CN32)c2cc(C)ccc2C)cc1 (stereo not drawn),0,-8,22,91*,0,0,+,+,
Cc1coc2c1c(C)cc1oc(=O)c(CC(=O)NCCCN3CCCC3=O)c(C)c12,1,-11,21,66*,-2,-6,13,0,GDH-TPI dose=2.3*
COc1cc(-c2ccc(NC(=O)CCSc3ccccc3)c(OC)c2)ccc1NC(=O)CCSc1ccccc1,·,·,·,·,-1,·,·,·,
Cc1ccnc2c1ccc1ccccc12,0,-4,8,-1,-3,-3,·,·,
CCOCc1cc(C)[nH]c(=O)c1C#N,-1,-5,15,68*,-2,1,175*,148*,
CCOC(=O)C1CCCN(C(=O)Nc2cn(C)c3ccccc23)C1 (stereo not drawn),·,·,·,·,-15,·,·,·,
O=C(CSc1ncc(-c2cccc(Br)c2)o1)N1CCN(c2ccc(F)cc2)CC1,·,·,·,·,-11,·,·,·,
c1ccc2oc(-c3ccc4nc[nH]c4c3)nc2c1,0,3,9,60*,2,55,+,169*,
O=C(COCC(=O)Nc1cccc(-c2nc3ccccc3[nH]2)c1)Nc1cccc(-c2nc3ccccc3[nH]2)c1,·,·,·,·,-22,·,·,·,
COc1ccc(C2C=C(C)Nc3ncnn32)cc1 (stereo not drawn),1,-4,8,36*,0,4,121*,106*,
CCN(C(=S)Nc1cccc2ccccc12)c1ccccc1,·,·,13,30*,·,·,58*,43*,
